In PubChem BioAssay (EPA / NIEHS):
Values joined by “and” are separate entries in the source; they are usually repeats but may differ in a detail not shown here. Identical values can stand only once. Records with an inconclusive call do not appear. A structure can be active in one record and inactive in another. Active and inactive are the calls of the source. How the source made its calls: active means hit-call score of the fitted dose curve at least 0.9, where 1 is the maximum; inconclusive means response in the unintended direction; inactive means score below 0.9.

The compounds below were run against Estrogen receptor (Homo sapiens) (UniProt P03372) (assay: OT_ER_ERaERa_0480: Odyssey Thera (OT) 8-hour HEK293T Protein-Complementation Assay for Estrogen Receptor-alpha/-alpha Homodimer (AID 2283351);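 further: rise in fluorescence from reassembled reporter fragments on ERα LBD homodimer in nucleus or whole cell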).
Procedure: OT_ER_ERaERa_0480 is a cell-based assay that uses HEK293T, a human kidney cell line, with measurements taken at 8 hours after chemical dosing in a 384-well plate.OT_ER_ERaERa_0480 is one of one assay component(s) measured or calculated from the OT_ER_ERaERa_0480 assay. It is designed to make measurements of protein fragment complementation, a form of binding reporter, as detected with fluorescence intensity signals by Protein-fragment Complementation technology.Data from the assay component OT_ER_ERaERa_0480 was analyzed into 1 assay endpoint. This assay endpoint, OT_ER_ERaERa_0480, was analyzed in the positive analysis fitting direction relative to DMSO as the negative control and baseline of activity. Using a type of binding reporter, measures of receptor for gain-of-signal activity can be used to understand the binding at the pathway-level as they relate to the gene ESR1. Furthermore, this assay endpoint can be referred to as a primary readout, because the performed assay has only produced 1 assay endpoint. To generalize the intended target to other relatable targets, this assay endpoint is annotated to the nuclear receptor intended target family, where the subfamily is steroidal.
Protein-fragment complementation assay, or PCA, is a method for the identification and quantification of protein-protein interactions. In the PCA, the proteins of interest ("bait" and "prey") are each covalently linked to fragments of a third protein (e.g. DHFR, which acts as a "reporter"). Interaction between the bait and the prey proteins brings the fragments of the reporter protein in close proximity to allow them to form a functional reporter protein whose activity can be measured. The OT ER alpha / ER alpha assay is a homodimer PCA of the ligand binding domain (amino acids 310-547) of human ER alpha stably expressed in HEK293T cells. […] Fluorescent signal in the basal state of the assay is very low and is primarily punctuate and cytoplasmic. Modulation of this assay is quantified as an increase in mean fluorescence intensity in the nucleus (for agonists) or in the nucleus and cytoplasm (antagonists) relative to vehicle controls, and can be quantified on a high content imaging device or a laser scanning cytometer. The latter instrument is favored for this assay because of the rapid mode of data acquisition, the ability to acquire data from the entire cell population in a well (as opposed to a fraction of the well on the high content devices) and the larger dynamic range typically achieved with this instrument. To assess sensitivity of the ER alpha/ER alpha LBD assay to ligand, cells were treated with the ER agonist 17 beta-estradiol (E2) in 10-point concentration- response format for 8 hours and monitored response on a laser scanning plate cytometer (Acumen eX3; TTP Lab Tech).

Sequence of Estrogen receptor (Homo sapiens) (P03372 whole entry, looked up, the tested form may be a part): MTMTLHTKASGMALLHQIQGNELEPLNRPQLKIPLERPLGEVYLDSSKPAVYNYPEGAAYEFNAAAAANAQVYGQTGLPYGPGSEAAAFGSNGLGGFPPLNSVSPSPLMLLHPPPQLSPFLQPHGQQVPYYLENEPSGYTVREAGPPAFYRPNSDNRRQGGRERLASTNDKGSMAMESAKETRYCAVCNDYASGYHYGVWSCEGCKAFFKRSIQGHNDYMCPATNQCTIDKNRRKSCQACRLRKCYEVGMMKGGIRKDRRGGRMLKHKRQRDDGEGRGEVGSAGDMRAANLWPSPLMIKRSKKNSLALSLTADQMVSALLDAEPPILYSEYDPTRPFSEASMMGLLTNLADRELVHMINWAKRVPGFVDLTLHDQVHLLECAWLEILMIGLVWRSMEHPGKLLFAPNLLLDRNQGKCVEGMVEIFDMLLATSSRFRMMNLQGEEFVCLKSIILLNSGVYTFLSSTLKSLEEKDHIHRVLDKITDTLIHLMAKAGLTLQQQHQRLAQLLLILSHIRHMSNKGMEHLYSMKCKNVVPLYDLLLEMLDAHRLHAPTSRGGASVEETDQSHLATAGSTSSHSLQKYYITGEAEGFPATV

| Compound | outcome | AC50 |
| --- | --- | --- |
| OCC1CO1 (stereo not given) | inactive | – |
| CCCCCCCc1ccc(O)cc1 | inactive | 26.1 µM (active) and 23.4 µM (active) and 23.6 µM (active) |
| [N-]=[N+]=[N-] | inactive | – |
| CCCCC(CC)COP(=O)(Oc1ccccc1)Oc1ccccc1 (stereo not given) | inactive | – |
| CCC(C)(C)c1ccc(O)cc1 | – | 8.61 µM (active) |
| CCCCc1ccccc1 | inactive | – |
| CCOS(=O)(=O)OCC | inactive | – |
| CCCCc1ccc(O)cc1 | – | 19.7 µM (active) |
| CCCCOCCOP(=O)(OCCOCCCC)OCCOCCCC | inactive | – |
| CSC(C)(C)C=NO | inactive | – |
| ClC(Cl)(Cl)c1ccccc1 | inactive | – |
| Nc1ccc2ccccc2c1 | inactive | – |
| CCCCC(CC)COC(=O)c1c(Br)c(Br)c(Br)c(Br)c1C(=O)OCC(CC)CCCC (stereo not given) | inactive | – |
| c1ccc(OP(Oc2ccccc2)Oc2ccccc2)cc1 | inactive | – |
| CCN(CC)c1ccccc1 | inactive | – |
| Cc1ccc(O)cc1C | inactive | – |
| O=c1ssc(Cl)c1Cl | inactive | – |
| CCOC(=O)c1ccccc1N | inactive | – |
| Cc1ccc(N)cc1N | inactive | – |
| COCCOCCO | inactive | – |

| Compound | outcome | AC50 |
| --- | --- | --- |
| CCOP(=S)(OCC)SCSCC | inactive | – |
| c1cc2c3c(cccc3c1)CC2 | inactive | – |
| O=S(=O)(c1ccc(O)cc1)c1ccc(O)cc1 | – | 36.7 µM (active) |
| CCCCN(CC)C(=O)SCCC | inactive | – |
| CC(C)(C)OOC(C)(C)C | inactive | – |
| O=C(CBr)OCc1ccccc1 | inactive | – |
| O=C(O)CF | inactive | – |
| COC(N)=O | inactive | – |
| CC1(C)CN=C(NN=C(/C=C/c2ccc(C(F)(F)F)cc2)/C=C/c2ccc(C(F)(F)F)cc2)NC1 | inactive | – |
| CO/N=C(/C(=O)OC)c1ccccc1COc1ccccc1C | – | 50 µM (active) |
| CCNc1nc(Cl)nc(NC(C)(C)C)n1 | inactive | – |
| O=[N+]([O-])c1ccc(Cl)c(Cl)c1 | inactive | – |
| O=C(O)C1C(C(=O)O)C2(Cl)C(Cl)=C(Cl)C1(Cl)C2(Cl)Cl (stereo not given) | inactive | – |
| Nc1cc2c3c(c1)C(c1ccccc1)=N[C@@H](NC(=O)c1cccnc1)C(=O)N3CC2 | inactive | – |
| c1nc[nH]n1 | inactive | – |
| ClC(Cl)c1ccccc1 | inactive | – |
| CCOP(=S)(Oc1ccc([N+](=O)[O-])cc1)c1ccccc1 (stereo not given) | – | 14.8 µM (active) |
| c1ccc2c(c1)Nc1ccccc1S2 | inactive | – |
| O=NN1CCCC1 | inactive | – |
